Data on 16 compounds can be found in PubChem BioAssay.

The other results are listed elsewhere or left out. Values without a mark were called inactive. Calls of active or inactive are those of the source.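 The calls were made as follows: active = fluorescence ratio rising 3 SD or more over the vehicle control mean in both replicates, plus primary screen hit; inactive = the rest.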

The assay deals with Potassium voltage-gated channel subfamily KQT member 2 (Rattus norvegicus) (UniProt O88943). The experiment in a line: KCNQ2 potassium channel activity enhancers – cell-based, CHO, FluxOR thallium flux, duplicate, confirmation (AID 2287).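 Also: peak minus minimum thallium fluorescence divided by baseline after K/Tl stimulus; 0% = vehicle mean plus 3 SD and 100% = vehicle minus unstimulated blank difference.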 As to conditions: CHO-KCNQ2 cells, FluxOR thallium flux fluorescence; at 10 µM; hits give high values.
Sequence of Potassium voltage-gated channel subfamily KQT member 2 (Rattus norvegicus) (O88943 whole entry, looked up): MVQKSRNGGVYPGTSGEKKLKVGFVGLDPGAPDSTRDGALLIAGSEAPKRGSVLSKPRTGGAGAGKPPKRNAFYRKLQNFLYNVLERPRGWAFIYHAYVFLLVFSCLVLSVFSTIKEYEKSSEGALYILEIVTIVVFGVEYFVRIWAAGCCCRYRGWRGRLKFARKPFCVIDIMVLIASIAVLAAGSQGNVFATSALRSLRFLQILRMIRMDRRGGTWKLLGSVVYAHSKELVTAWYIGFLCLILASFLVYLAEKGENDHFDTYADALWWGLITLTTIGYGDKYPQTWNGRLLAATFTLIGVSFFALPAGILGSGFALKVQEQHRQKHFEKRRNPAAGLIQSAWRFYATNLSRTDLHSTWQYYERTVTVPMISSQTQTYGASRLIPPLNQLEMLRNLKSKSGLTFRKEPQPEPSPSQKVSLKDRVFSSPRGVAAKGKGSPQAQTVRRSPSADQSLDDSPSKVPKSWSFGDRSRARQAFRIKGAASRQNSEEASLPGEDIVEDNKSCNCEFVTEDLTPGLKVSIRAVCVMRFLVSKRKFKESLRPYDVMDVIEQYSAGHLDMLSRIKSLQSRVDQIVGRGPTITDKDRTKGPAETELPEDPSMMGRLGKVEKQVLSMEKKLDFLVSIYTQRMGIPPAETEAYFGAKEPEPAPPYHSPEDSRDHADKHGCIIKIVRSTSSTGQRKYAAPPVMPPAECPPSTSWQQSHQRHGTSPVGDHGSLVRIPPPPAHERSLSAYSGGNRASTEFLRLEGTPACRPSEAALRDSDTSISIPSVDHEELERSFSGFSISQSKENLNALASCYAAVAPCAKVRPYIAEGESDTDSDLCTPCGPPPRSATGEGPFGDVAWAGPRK
For the compound `CN(c1ccccc1)S(=O)(=O)c1ccc(Cl)c(C(=O)OCC(=O)NCc2ccco2)c1`, the potentiation, less the hit threshold was -1.3%.

As to `Cc1cccc(NC(=O)c2nc(S(=O)(=O)Cc3ccccc3)ncc2Cl)c1`, the potentiation, less the hit threshold is 4% (active).

As for `O=C(/C=C/Sc1ncn[nH]1)c1ccc(Cl)cc1`, the potentiation, less the hit threshold was -17.8%.

On to `CC1=NN(C(=O)c2ccc(Br)cc2)C(O)(c2ccccc2)C1` (stereo unspecified), for which the potentiation, less the hit threshold was -11.5%.

In the case of `Cc1ccc(C(=O)Nc2nnc(C3=COCCO3)o2)cc1C`, the potentiation, less the hit threshold was 4.5% (active).

As to `COc1ccc(-c2n[nH]c(C)c2-c2ccccc2OC)c(O)c1`, the potentiation, less the hit threshold is -12.6%.

In the case of `CCCc1nc2sc3c(c2c(=O)n1NC(=O)CCCl)CCCC3`, the potentiation, less the hit threshold is 69.9% (active).

On to `CCOC(=O)NC(C(F)(F)F)(C(F)(F)F)P(=O)(c1ccccc1)c1ccccc1`, for which the potentiation, less the hit threshold was -18.1%.

As to `CCc1ccccc1NC(=O)[C@@H]1CCC(=O)N1C1OC(=O)c2c1ccc(OC)c2OC` (stereo partly specified), the potentiation, less the hit threshold is -19.6%.

As for `CC1(c2ccccc2Cl)NC(=O)N(CC(=O)NC(=O)NCc2ccco2)C1=O` (stereo unspecified), the potentiation, less the hit threshold was -11.8%.

For the compound `COc1ccc(C(=O)Nc2ncc3c(n2)-c2ccccc2CC3)cc1`, the potentiation, less the hit threshold was -1%.

Consider `CCCn1c(C2CCCN2c2nc(-c3ccc(C)cc3)cs2)nc2cc(Cl)c(N3CCCCC3)cc21` (stereo unspecified), for which the potentiation, less the hit threshold is -9.8%.

`Cc1ccc(S(=O)(=O)N2CCN(C(=O)COC(=O)c3c(C)cc(C)cc3C)CC2)c(C)c1`: the potentiation, less the hit threshold was 14.7% (active).

Regarding `Cc1cc2cc3c(cc2nc1SCC(=O)Nc1c(C)cccc1C)CCC3`, the potentiation, less the hit threshold is -22.8%.

Regarding `O=C(NCc1ccc2c(c1)OCO2)C12CC3CC(CC(C3)C1)C2`, the potentiation, less the hit threshold was 73.5% (active).

For the compound `CC(C)Cc1nnc(NC(=O)CCc2ccccc2)s1`, the potentiation, less the hit threshold is -14.9%.
